From PubChem BioAssay AID977606 (Broad Institute, 2014) come the findings set out here.

Structures are written as SMILES. Hit rate of the full screen: of about 1,500 compounds, about 430 (29%) were called active. How the calls were made is not given here. A selection follows. Results with a measured potency or affinity are listed apart.

The test can be described thus: insulin secretion activators without glucose, dose response, counter-screen for glucose-dependent insulin secretion activators, cell-based, INS-1E, Gaussia luciferase, luminescence, cherry-pick (AID 977606). The following applies: INS-1E Gaussia luciferase insulin secretion, no glucose, 100% = twice neutral-control luminescence; series mostly up to 35 µM.
For the compound `O=C(N=C1SC2CS(=O)(=O)CC2N1c1ccc(F)c(Cl)c1)C1CC1` (stereo unspecified), the result was inactive.

Take `CCCc1nc(-c2cc3cc(C)ccc3[nH]c2=O)no1`: the outcome was inactive.

In the case of `CC(=O)N1CCN(c2nnc(-c3ccc(C)cc3)c3ccccc23)CC1`, the outcome was inactive.

With `CC1Oc2ccccc2N(Cc2cccc(F)c2)C1=O` (stereo unspecified), the call was inactive.

As to `Cc1ccc(-c2ccc([C@@H]3[C@@H]4CN(Cc5ccccc5F)C[C@H]3N4)cc2)cc1`, the compound was called inactive.

Regarding `O=c1c2sccc2n(Cc2cccc(F)c2)c(=O)n1-c1ccc(F)cc1`, the outcome was inactive.

As for `COc1ccc(CN(C)C(=O)COc2cccc(-n3cnnn3)c2)cc1OC`, the outcome was inactive.

For `COc1cc(/C=N/NC(=O)CNC(=O)c2cccs2)ccc1O`, the outcome was inactive.

For `O=C(Nc1ccc(F)cc1)C1COc2ccccc2O1` (stereo unspecified), the compound was called inactive.

Consider `CN(C(=O)c1ccc(C#N)cc1)c1nnc(-c2cnccn2)s1`, for which the compound was called inactive.

Take `CC(C)CCn1c(=O)c2ccccc2n2c(CN3CCOCC3)nnc12`: the outcome was inactive.

Consider `COc1ccc(C(=O)/C=C2/c3ccccc3CC(C)(C)N2C)cc1OC`, for which the outcome was inactive.

As for `O=C(NC(=S)Nc1cccc2[nH]ncc12)c1ccccc1`, the compound was called inactive.

On to `Nc1[nH]c(C(=O)c2ccccc2)c(-c2ccncc2)c1C(=O)NCc1cccc2ccccc12`, for which the call was inactive.

Consider `COc1cc(CN2CCC(n3nccc3NC(=O)C3CCOC3)CC2)ccc1F` (stereo unspecified), for which the compound was called inactive.

In the case of `COc1ccc(C(=O)c2ccc(OC)c(OC)c2)cc1`, the outcome was inactive.

For the compound `COc1ccc(C(=O)c2cnc[nH]2)cc1OC`, the call was inactive.

As to `COc1ccc(C(=O)O/N=C(\N)c2ccc(OC)c(OC)c2)cc1`, the call was inactive.

`COc1ccc(-c2nc(N)ncc2-c2ccc(OC)c(OC)c2)c(O)c1`: the outcome was inactive.

Regarding `c1ccc(-c2nnc3n2-c2ccccc2SC3)cc1`, the call was inactive.

For the compound `COCCOC(=O)C1=C(C)NC(=O)N(C(C)=O)C1c1ccc(Cl)cc1` (stereo unspecified), the outcome was inactive.

Regarding `Cc1cc2nc(-c3ccc(Cl)cc3)c(Cc3ccsc3)n2c(C)c1Br`, the result was inactive.

In the case of `CCn1c(C)nc2cc(S(=O)(=O)C(F)(F)F)ccc21`, the call was inactive.

As for `COc1cc2[nH]c3c(Cl)ncnc3c2cc1OC`, the compound was classed as inactive.

`COc1ccc(CC(=O)O/N=C(\N)c2ccccc2)cc1OC`: the call was inactive.

For the compound `COc1ccc(/C=N/NC(=O)CCOc2ccccc2C)cc1OC`, the call was inactive.

On to `COc1ccc(/C=N/NC(=O)Cn2nnc3ccccc32)cc1OC`, for which the result was inactive.

Turning to `CNS(=O)(=O)c1ccc2c3c(cccc13)C(=O)N2`, the outcome was inactive.

For the compound `CCOC(=O)c1c(N)c(C#N)c2n1CCCC2`, the result was inactive.

As to `COc1ccc(C2=NOC(C(=O)Nc3cccnc3)C2)cc1OC` (stereo unspecified), the compound was called inactive.

As for `COc1ccc(NC(=O)C2CCCN2S(=O)(=O)c2ccc3c(c2)CC(C)N3C(C)=O)cc1OC` (stereo unspecified), the compound was classed as inactive.

Consider `COc1ccc(CC(=O)OCC(=O)N2CCCc3ccccc32)cc1OC`, for which the call was inactive.

With `O=S(=O)(c1ccc(Cl)nc1)N1CCc2ccccc21`, the result was inactive.

Consider `CCOC(=O)c1sc2ncn(/N=C/c3cccnc3)c(=O)c2c1C`, for which the call was inactive.

Regarding `COc1cc(C(=O)Nc2ccn(C)n2)ccc1OC(F)F`, the compound was called inactive.

As to `O=c1c2ccccc2nc(-c2ccco2)n1/N=C/c1ccco1`, the outcome was inactive.

On to `O=c1c2ccccc2nc(-c2ccco2)n1Cc1ccccc1`, for which the call was inactive.

Consider `O=C([C@H]1O[C@@H](n2ccc(=O)[nH]c2=O)[C@H](O)[C@@H]1O)N1CCN(c2ccc(Cl)cn2)CC1`, for which the result was inactive.

As for `CCCn1nc(C(=O)NC2CC2)c2ccccc2c1=O`, the result was inactive.

For `Cc1nc2ccccc2c(=O)n1CCCN1CCOCC1`, the outcome was inactive.

On to `CCOCCCn1c(SCc2ccccc2)nnc1-c1ccncc1`, for which the compound was classed as inactive.

Regarding `CC(C)c1ccc(NC2CCCN(C(=O)c3cccnc3)C2)cc1` (stereo unspecified), the outcome was inactive.

`COc1ccc(CCn2ccc(O)c(Cc3c(F)cccc3Cl)c2=O)cc1OC`: the compound was classed as inactive.

Consider `CCN(C[C@H]1N[C@@](CC)(C(=O)OC)[C@H]2C(=O)N(C)C(=O)[C@@H]12)S(=O)(=O)c1ccc(OC)cc1`, for which the call was inactive.

In the case of `COC(=O)C1=C(C)NC(=S)NC1c1ccc(OC)cc1` (stereo unspecified), the result was inactive.

For the compound `COc1ccc(CCC(=O)NC2CCC(C)CC2)cc1` (stereo unspecified), the outcome was inactive.

For `CNc1nc(Nc2ccccc2)nc(OCC(F)(F)F)n1`, the compound was called inactive.

Consider `CCCCN(Cc1nc2ccccc2c(=O)[nH]1)C(=O)c1nn(C)c(=O)c2ccccc12`, for which the call was inactive.

`c1cn2cc(-c3ccc(CN4CCOCC4)cc3)ccc2n1`: the result was inactive.

Consider `CC(C)CN(C(=O)C1CCCCC1)C1CCS(=O)(=O)C1` (stereo unspecified), for which the call was inactive.

On to `Cc1ccc(CN(C(=O)c2cccs2)C2CCS(=O)(=O)C2)cc1` (stereo unspecified), for which the compound was classed as inactive.

Consider `Cc1c(Cc2ccccc2)sc(NC(=O)C(C)(C)C)c1C(N)=O`, for which the call was inactive.

`Cc1c(Cc2ccccc2)sc(NC(=O)c2ccco2)c1C(N)=O`: the result was inactive.

As to `COC(=O)c1cc(S(=O)(=O)NCC2CCN(Cc3cc(C)ccc3C)CC2)c[nH]1`, the compound was called inactive.

With `Cc1ccc(C)c(OCC(=O)Nc2cc(NC(=O)COc3cc(C)ccc3C)cc(C(=O)O)c2)c1`, the call was inactive.

On to `Cc1ccc(C)c(OCC(=O)NCC(C)(C)N2CCOCC2)c1`, for which the outcome was inactive.

As for `O=C1CC(=O)Nc2cc(S(=O)(=O)NCc3cccs3)ccc2N1`, the outcome was inactive.

With `O=C1CSC(c2cccc(O)c2)N1Cc1ccccc1` (stereo unspecified), the compound was classed as inactive.

`CC(C)Cc1nc2oc3c(NCc4cccnc4)ncnc3c2c2c1CCC2`: the compound was classed as inactive.

Consider `CCOC(=O)C1CCCN(C(=O)c2ccccc2OC(F)(F)F)CC1` (stereo unspecified), for which the compound was classed as inactive.

As for `CN(C)N1C(N)=C(C#N)C(c2ccc(F)cc2)C2=C1CCCC2=O` (stereo unspecified), the call was inactive.

Take `O=C(O)c1ccc(-n2nc(-c3ccccc3)c3ccccc3c2=O)cc1`: the compound was classed as inactive.

As for `O=c1c2ccccc2c(-c2ccccc2)nn1-c1ccccn1`, the result was inactive.

Turning to `Cc1ccccc1SC1CCN(C(=O)C2CCC(=O)N(C3CC3)C2)CC1` (stereo unspecified), the outcome was inactive.

In the case of `COc1ccc(CCNC(=O)C(=O)c2c(C)n(C)c3ccccc23)cc1OC`, the compound was called inactive.

For `CCc1nc(N)nc(N)c1-c1ccc(Cl)c(N=[N+]=[N-])c1`, the compound was classed as inactive.

As to `COc1ccc(C(C)=O)cc1CSCc1cc(C(C)=O)ccc1OC`, the compound was called inactive.

Regarding `CN(C)CCCN(C(=O)CCOc1ccccc1)c1nc2c(F)cccc2s1`, the outcome was inactive.

`COc1ccc(CCNC(=O)CCn2c(=O)c3cccn3c3cccnc32)cc1OC`: the outcome was inactive.

`COc1ccc(C2=NN(C(=O)c3ccco3)C(c3cccs3)C2)cc1OC` (stereo unspecified): the outcome was inactive.

As to `CC(=O)N1CCN(c2nnc(-c3ccccc3)c3ccccc23)CC1`, the compound was classed as inactive.
